In the supplement of paper PMC13380429:

System: Vero E6 infected with SARS-CoV-2
Test: inhibition of SARS-CoV-2 cytopathic effect; higher = more antiviral protection, active = above 15
Conditions: 48 h

Measured: inhibition of SARS-CoV-2 cytopathic effect

COC[C@H](C)Oc1cc(O[C@@H](C)Cc2ccccc2)cc(C(=O)Nc2ccc(C(=O)O)cn2)c1
inactive: 1 nM -1.62% | 8.33 nM 2.26% | 100 nM 1.23% | 833.33 nM -0.06% | 10000 nM 0.06%

CCN1CCC(n2cc(CNc3cc(Cl)c4ncc(C#N)c(Nc5ccc(F)c(Cl)c5)c4c3)nn2)CC1 [cot-inhibitor-2]
inactive: 1 nM 0.26% | 8.33 nM -1.48% | 100 nM 0.28% | 833.33 nM -0.75% | 10000 nM 14%

O=c1c(O)c(-c2cc(O)c(O)c(O)c2)oc2cc(O)cc(O)c12 [myricetin]
inactive: 1 nM -0.44% | 8.33 nM 0.2% | 100 nM 3.15% | 833.33 nM 5.8% | 10000 nM 0.05%

CC(=O)/N=c1/sc(S(N)(=O)=O)nn1C [methazolamide]
inactive: 1 nM 2.05% | 8.33 nM 1.62% | 100 nM -1.26% | 833.33 nM -0.76% | 10000 nM 1.82%

CO[C@H]1[C@H](O)[C@@H](O)[C@@H](O)[C@H](O)[C@@H]1O [pinitol]
inactive: 1 nM 0.84% | 8.33 nM -0.26% | 100 nM -2.68% | 833.33 nM -0.47% | 10000 nM 1.55%

Cc1cc(C(C)(C)C)cc(C)c1CC1=NCCN1 [xylometazoline]
inactive: 1 nM -7.36% | 8.33 nM -8.77% | 100 nM -5.88% | 833.33 nM -7.35% | 10000 nM -6.68%

OCc1cc(C(O)CNCCCCCCOCCCCc2ccccc2)ccc1O (stereo not given) [salmeterol]
inactive: 1 nM 0.19% | 8.33 nM 2.26% | 100 nM 10.4% | 833.33 nM 1.95% | 10000 nM -1.77%

C[C@]12CCC(=O)C=C1CC[C@@H]1[C@@H]2[C@@H](O)C[C@@]2(C)[C@H]1CC[C@]2(O)C(=O)COC(=O)CCC(=O)O [hydrocortisone-hemisuccinate]
inactive: 1 nM -3.36% | 8.33 nM -5.52% | 100 nM -5.26% | 833.33 nM -3.7% | 10000 nM -4.67%

CN(CCOc1ccc(CC2SC(=O)NC2=O)cc1)c1ccccn1 (stereo not given) [rosiglitazone]
inactive: 1 nM -1.76% | 8.33 nM -2.53% | 100 nM -4.45% | 833.33 nM -0.37% | 10000 nM 1.48%

CC(C)NCC(O)c1ccccc1Cl (stereo not given) [clorprenaline]
inactive: 1 nM 2.05% | 8.33 nM 1% | 100 nM 0.74% | 833.33 nM 1.39% | 10000 nM -1.17%

N#Cc1ccc(N2N=C3c4ccc(C(=O)O)cc4CC[C@@H]3[C@@H]2C2CCCC2)cc1Cl
active: 8.33 nM 18% | 100 nM 18.3%
inactive: 1 nM 7.07% | 833.33 nM 4.59% | 10000 nM 10.2%

O=C(CN1CCN(C(=O)c2ccco2)CC1)Nc1cc(C(F)(F)F)ccc1Cl
inactive: 1 nM 0.23% | 8.33 nM -4.63% | 100 nM -0.17% | 833.33 nM 1.03% | 10000 nM 5.23%

CN(c1ccccc1CNc1nc(Nc2ccc3c(c2)CC(=O)N3)ncc1C(F)(F)F)S(C)(=O)=O
inactive: 1 nM -0.17% | 8.33 nM -0.35% | 100 nM -2.19% | 833.33 nM -5.19% | 10000 nM -15.4%

CCN(c1cc(-c2ccc(CN3CCOCC3)cc2)cc(C(=O)NCc2c(C)cc(C)[nH]c2=O)c1C)C1CCOCC1 [tazemetostat]
inactive: 1 nM 2.86% | 8.33 nM 0.49% | 100 nM 3.47% | 833.33 nM 0.53% | 10000 nM -0.93%

COc1ccc2[nH]c(I)c(CCNC(C)=O)c2c1 [2-iodomelatonin]
inactive: 1 nM 3.34% | 8.33 nM 4.46% | 100 nM 0.99% | 833.33 nM 0.89% | 10000 nM 0.94%

CCn1c(-c2nonc2N)nc2c(C#CC(C)(C)O)ncc(OC[C@H]3CCCNC3)c21
inactive: 1 nM 2.55% | 8.33 nM 4.66% | 100 nM 3.53% | 833.33 nM 5.33% | 10000 nM 4.74%

CO[C@@]1(NC(=O)CSC[C@@H](N)C(=O)O)C(=O)N2C(C(=O)O)=C(CSc3nnnn3C)CS[C@@H]21 [cefminox]
inactive: 1 nM -0.91% | 8.33 nM 0.78% | 100 nM -1.2% | 833.33 nM -1.63% | 10000 nM 1.75%

C[C@]12CC[C@@H]3c4ccc(O)cc4CC[C@H]3[C@@H]1CC[C@@H]2O [estradiol]
inactive: 1 nM 1.43% | 8.33 nM 2.24% | 100 nM -0.69% | 833.33 nM -2.04% | 10000 nM -1.69%

O=C1N[C@@H]2[C@@H](O)[C@@H](O)[C@H](O)[C@@H](CO)N2C1=O [kifunensine]
inactive: 1 nM 0.31% | 8.33 nM 1.46% | 100 nM 3.44% | 833.33 nM 4.14% | 10000 nM 14.9%

N#Cc1ccc(-c2csc(NN=C3CCCC3)n2)cc1 [remodelin]
inactive: 1 nM 0.9% | 8.33 nM 1% | 100 nM 1.18% | 833.33 nM 0.48% | 10000 nM 0.34%

C[C@@H]1C[C@H]2[C@@H]3CCC4=CC(=O)C=C[C@]4(C)[C@@]3(F)[C@@H](O)C[C@]2(C)[C@H]1C(=O)CO [desoximetasone]
inactive: 1 nM -2.66% | 8.33 nM 0.15% | 100 nM -1.47% | 833.33 nM 1.96% | 10000 nM 0.8%

N[C@@H](C(=O)O)c1nn[nH]n1 (racemic) [tetrazol-5-yl-glycine-(RS)]
inactive: 1 nM -2.49% | 8.33 nM -1.1% | 100 nM 0.87% | 833.33 nM 1.56% | 10000 nM -1.13%

COc1cc2nc(N3CCN(C(=O)C4CCCO4)CC3)nc(N)c2cc1OC (stereo not given) [terazosin]
inactive: 1 nM 1.36% | 8.33 nM -0.59% | 100 nM -1.51% | 833.33 nM -0.05% | 10000 nM 1.35%

NC(=O)CN1CC(O)CC1=O (stereo not given) [oxiracetam]
inactive: 1 nM 1.13% | 8.33 nM 0.12% | 100 nM 0.71% | 833.33 nM 4.22% | 10000 nM 0.29%

CCCCCCCCN=c1ccn(CCCCCCCCCCn2ccc(=NCCCCCCCC)cc2)cc1 [octenidine]
inactive: 1 nM 0.26% | 8.33 nM 2.35% | 100 nM 0% | 833.33 nM -7.17% | 10000 nM -19.8%

COC(=O)[C@H](c1ccccc1Cl)N1CCc2sccc2C1 [clopidogrel]
inactive: 1 nM 0.4% | 8.33 nM 0.66% | 100 nM 1.82% | 833.33 nM -3.38% | 10000 nM -0.85%

CC/C(=C(/CC)c1ccc(O)cc1)c1ccc(O)cc1 [diethylstilbestrol]
inactive: 1 nM -1.15% | 8.33 nM -2.29% | 100 nM -2.18% | 833.33 nM 3.59% | 10000 nM 6.76%

CN1C(=O)CC(c2ccccc2)C1=O (stereo not given) [phensuximide]
inactive: 1 nM 2.58% | 8.33 nM 3.13% | 100 nM 2.74% | 833.33 nM 2.55% | 10000 nM -1.46%

CC/C(=C(\c1ccc(O)cc1)c1ccc(OCCN(C)C)cc1)c1ccccc1 [afimoxifene]
active: 10000 nM 40%
inactive: 1 nM -2.83% | 8.33 nM 1.16% | 100 nM 3.76% | 833.33 nM -0.54%

O=C(CCCN1CCC(n2c(=O)[nH]c3ccccc32)CC1)c1ccc(F)cc1 [benperidol]
inactive: 1 nM 0.17% | 8.33 nM -0.44% | 100 nM -0.77% | 833.33 nM 2.15% | 10000 nM -4.28%

O=C(NCCNCC(O)COc1ccc(O)cc1)N1CCOCC1 (stereo not given) [xamoterol]
inactive: 1 nM -2.07% | 8.33 nM -0.88% | 100 nM -0.13% | 833.33 nM 0.01% | 10000 nM 3.26%

N=C(NCc1ccc(Cl)cc1)SCCCc1c[nH]cn1 [clobenpropit]
inactive: 1 nM 1.58% | 8.33 nM 1.91% | 100 nM 1.78% | 833.33 nM 1.78% | 10000 nM 0.31%

Nc1nc(NCCc2ccc(O)cc2)nc2nc(-c3ccco3)nn12
inactive: 1 nM 0.11% | 8.33 nM -0.03% | 100 nM -0.54% | 833.33 nM -1.25% | 10000 nM -5.15%

O=C(O)C1=CCCN(CCOC(c2ccc(C(F)(F)F)cc2)c2ccc(C(F)(F)F)cc2)C1
inactive: 1 nM 0.02% | 8.33 nM 0.95% | 100 nM -2.81% | 833.33 nM 1.77% | 10000 nM 0.32%

CCC(=O)O[C@H](CC(=O)O)C[N+](C)(C)C [levocarnitine-propionate]
inactive: 1 nM -0.81% | 8.33 nM 4.36% | 100 nM 0.32% | 833.33 nM 3.36% | 10000 nM 0.31%

C=CC(N)CCC(=O)O (stereo not given) [vigabatrin]
inactive: 1 nM -9.39% | 8.33 nM -9.03% | 100 nM -9.5% | 833.33 nM -11% | 10000 nM -9.82%

C#Cc1cncc([C@@H]2CCCN2C)c1 [altinicline]
inactive: 1 nM -3.46% | 8.33 nM -2.16% | 100 nM -1.9% | 833.33 nM -2.32% | 10000 nM 0.92%

Oc1ccc(Cl)c2c1CCC2 [chlorindanol]
inactive: 1 nM 1.21% | 8.33 nM -1.76% | 100 nM -1.84% | 833.33 nM -1.95% | 10000 nM 4.12%

COc1cnc(NS(=O)(=O)c2ccc(N)cc2)nc1 [sulfameter]
inactive: 1 nM -0.38% | 8.33 nM 1.1% | 100 nM 0.11% | 833.33 nM 0.46% | 10000 nM 2.89%

C[N+]1(C)[C@@H]2CC[C@H]1C[C@@H](OC(=O)C(O)c1ccccc1)C2 (stereo not given in full) [homatropine-methylbromide]
inactive: 1 nM 0.79% | 8.33 nM 1.12% | 100 nM 0.14% | 833.33 nM 0.62% | 10000 nM 0.96%
